# Tau FP inhib: inhibitors of human tau fibril formation; P10636; K18 P301L tau heparin fibrillization, Alexa594 FP, 6 h; Potency, µM (top dose mostly 57.7 µM), inactives show top-dose activity, negative = inhibition, actives largely listed as inhibitors; 280,000 tested, 0.39% active; note: potency is the fitted concentration of half-maximal effect; nearly all actives have a fitted effect of over 55% in size
# Target sequence (P10636 561-689 P618L limits assumed): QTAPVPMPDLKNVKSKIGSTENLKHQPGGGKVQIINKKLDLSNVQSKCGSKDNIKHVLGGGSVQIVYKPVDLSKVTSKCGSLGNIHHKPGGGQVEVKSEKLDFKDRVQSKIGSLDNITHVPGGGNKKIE
#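 Quantitative HTS format: compounds meet 15 uM recombinant K18 P301L tau and Alexa 594-tau tracer in 100 mM sodium acetate pH 7; 20 uM heparin triggers fibrillization at 37 C over 6 hr; FP gives the signal.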
# Sfp inh: blocks B. subtilis Sfp PPTase activity | Q9F4F7 | Biochemical Sfp PPTase activity, qHTS | Potency, µM, for inactives: largest response in the series, negative = inhibition, actives largely listed as inhibitors | 310,000 tested, 3.5% active | AID 1490;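 note: the enzyme is Sfp with the accession as filed and its product quenches rhodamine fluorescence; potency is the fitted concentration of half-maximal effect; 0% = enzyme reaction without inhibitor and -100% = no enzyme wells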
#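 Sfp 15 nM + cpd, 15 min RT; start w/ rhodamine-CoA 5 uM, BHQ-2-YbbR 12.5 uM (final); 50 mM Hepes pH 7.6, 10 mM MgCl2, 0.01% NP-40, 0.01% BSA; read 525/598 nm at 0 and 30 min.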
# Tau fibril ThT: inhibitors of human tau fibril formation, thioflavin T binding; 270,000 tested, 2.1% active; P10636; recombinant tau K18 P301L, heparin-induced fibrillization, ThT fluorescence; Potency, µM (series often up to 57.4 µM), for the others: at the top dose activity, negative = inhibition, hits mostly inhibitors; AID 1460; note: potency is the fitted concentration of half-maximal effect; nearly all actives have a fitted effect of over 55% in size
#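 Fibril formation assay: tau K18 P301L at 15 uM with trace Alexa 594 label, heparin inducer 20 uM, pH 7 sodium acetate buffer, 37 C for 6 hr; endpoint ThT signal.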
# G9a inh: blocks human histone lysine methyltransferase G9a; G9a H3K9 monomethylation, AlphaScreen, 2 h; 350,000 tested, 8.8% active; Potency, µM (doses to about 102 µM), for inactives: top-dose activity, negative = inhibition, usual class: inhibitors; AID 504332; Q96KQ7; note: potency is the fitted concentration of half-maximal effect; nearly all actives have a fitted effect of over 75% in size
# Target sequence (Q96KQ7 913-1193 limits assumed): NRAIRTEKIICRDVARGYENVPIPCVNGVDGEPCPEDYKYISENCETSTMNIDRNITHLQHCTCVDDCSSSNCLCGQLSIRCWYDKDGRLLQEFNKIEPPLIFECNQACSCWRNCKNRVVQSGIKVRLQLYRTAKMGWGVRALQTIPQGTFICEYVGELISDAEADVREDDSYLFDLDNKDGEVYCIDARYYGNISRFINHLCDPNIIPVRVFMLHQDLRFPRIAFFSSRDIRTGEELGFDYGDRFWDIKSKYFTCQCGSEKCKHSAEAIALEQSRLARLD
#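 Compounds were preincubated with 20 nM G9a for 15 min, after which biotinylated H3K9 peptide (500 nM) and SAM (20 uM) started a 2 h room-temperature reaction. Monomethylated product was quantified by antibody-based AlphaScreen chemiluminescence.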
# Coupling enz: counter-screen for Giardia aldolase inhibitors: coupling enzyme system; coupling enzyme system counterscreen, AmpLite Red fluorescence; activity change, negative = inhibition, % at 58.2 µM, hits read low; 290,000 tested, 0.67% active; in the data active = activity change below about -30%
#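 First, compound is pin-transferred into glyceraldehyde-3-phosphate coupling-enzyme reagent at 57.5 uM final and held 10 min at RT. Next, substrate, coupling system and AmpLite Red are added. After 20 min RT, fluorescence (525/598 nm) is read.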
# Tau fluor counter: counter-screen for tau fibril formation inhibitors. tau K18 P301L (four-repeat tau fragment) Alexa594 fluorescence, heparin fibrillization. Potency, µM (titrated, usually from 57.7 µM), for inactives: top-dose activity change, negative = decrease. 280,000 tested, 0.93% active. AID 1463; note: potency is the fitted concentration of half-maximal effect; nearly all actives have a fitted effect of over 55% in size
#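 Human K18 P301L tau (15 uM unlabeled plus 0.24 uM Alexa 594-labeled, final) in 100 mM sodium acetate pH 7 was mixed with compound and 20 uM heparin and incubated 6 hr at 37 C.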
# * = called active by the depositor; ? = inconclusive; / = not tested or not shown; ! = a repeat was not active; [ ] = remark or other dose. This is a sample that favours compounds with a hit; in the whole collection about 11% have one here. Unless noted, calls come from the whole dose curve; as a rule, active = well fitted curve in the direction sought with a large enough effect; inconclusive = small, poorly fitted or top-dose-only effect, or another doubt; inactive = no such curve, though single readings can be large; an effect the other way counts as inactive or inconclusive. Unless noted, % is set by controls: 0 for no effect and ±100 for the full control effect.
SMILES,Tau FP inhib,Sfp inh,Tau fibril ThT,G9a inh,Coupling enz,Tau fluor counter
COC(=O)c1cc(S(=O)(=O)N2CCN(c3cccc(C)c3)C(C)C2)cn1C (centres undefined),?,/,-10%,-17%[59 µM],/,-18%
COC(=O)NC(Nc1sc2c(c1C(N)=O)CCCC2)(C(=O)OC)C(F)(F)F (centres undefined),?,22µM*,?,11µM*,-16,-10%
c1ccc(Oc2cccc(CN3CCCCC3)c2)cc1,3%,-3%,-8%,-10%,4,-4%
O=C(Nc1cccc(-c2nc3ccccc3s2)c1)c1cccs1,22µM*,3%,?,20%[59 µM],2,?
O=C(c1ccccc1)C(Sc1ncn[nH]1)c1ccccc1 (centres undefined),-9%,79µM*,-9%,5.6µM*,-6,-8%
COc1ccc(CCNCC(C)c2ccccc2)cc1 (centres undefined),/,-7%,/,45µM*,1,/
CSc1nnc2c(n1)c(C)nn2-c1cccc(C)c1,5%,-16%,?,10µM*,2,-27%
COc1ccc(NC(=O)/C(C#N)=C\C=C\c2ccco2)cc1,13%,-26%,2.5µM*,?,-4,-9%
O=C(CCS(=O)(=O)c1ccc(Br)cc1)NC1CCCCCC1,/,2%,/,25µM*,2,/
Cc1nc2ccccc2nc1OCc1ccc([N+](=O)[O-])cc1,2%,2%,-9%,-30%,0,0%
Cc1cccc(NC(=O)CSc2nc3nc(C)cc(C)n3n2)c1,/,27%,/,-1%,0,/
Cc1cc([N+](=O)[O-])cc2c1NCC1CC=CC21 (centres undefined),0%,5%,?,?,-8,?
O=C1C(Nc2ccccc2)=C/C(=N/S(=O)(=O)c2cccs2)c2ccccc21,?,?,3.5µM*,8.9µM*,-38*,8.9µM*[quencher]
COc1ccc(N2CCN(CCNS(=O)(=O)c3ccc(C)cc3)CC2)cc1,/,18%,/,50µM*,-2,/
CSc1nnc(N2C(=O)C(O)=C(C(=O)c3ccco3)C2c2cccc(Cl)c2)s1 (centres undefined),/,6.3µM*,/,/,/,/
Cc1ccc(-n2nnc(-c3nccs3)n2)cc1,-7%,-6%,-17%,2%[59 µM],2,-10%
CC(C)N(CC(O)COc1ccc(CC(N)=O)cc1)CC(O)COc1ccc(CC(N)=O)cc1 (centres undefined),/,15%,/,?,-1,/
O=C(CSc1nnc(-c2ccccn2)n1-c1ccc(Cl)cc1)Nc1ccc2c(c1)OCO2,-6%,1%,3%,14µM*,0,-19%
COCc1cc(=O)[nH]c(SCCS(=O)(=O)c2ccc(Cl)cc2Cl)n1,7%,79µM*,-13%,?,5,-1%
Cc1scc2c1N(C(=O)CN1CCN(C)CC1)c1ccccc1NC2=O,3%,16%,0%,35µM*!,1,2%
c1ccc(-c2n[nH]c(-c3ccccn3)n2)nc1,7%,20µM*,3%,?,2,13%
CCc1ccc(Nc2nnc(SCc3cc(=O)n4ccsc4n3)s2)cc1,5%,-4%,?,2µM*,-5,?
CN1/C(=C\C(=O)COC(=O)c2nccnc2N)C(C)(C)c2ccccc21,/,/,/,-9%[0.501 µM],/,/
COc1ccc(-n2c(COc3ccc4c(c3)OCO4)nnc2SCC(=O)O)cc1,6%,13%,2%,50µM*,16,1%
CCn1cc(C(=O)N2CCN(c3ccc(C(C)=O)cc3)CC2)c2cc(OC)c(OC)cc2c1=O,-2%,27%,2%,-7%,0,0%
SMILES,Tau FP inhib,Sfp inh,Tau fibril ThT,G9a inh,Coupling enz,Tau fluor counter
O=c1c2cc3c(cc2[nH]c(=S)n1Cc1ccco1)OCO3,0%,20µM*,-19%,40µM*,4,-11%
Cc1cc2c(sc3ccccc32)c(C)n1,0%,-5%,?,-40%,0,-11%
O=[N+]([O-])c1cc(S(=O)(=O)N2CCCC2)ccc1NN=C1CCCCC1,4%,10%,-3%,4%[59 µM],-1,-3%
Cc1ccccc1C1CC(=O)Oc2cc(O)ccc21 (centres undefined),?,2%,-12%[126 µM],1%,-3,-4%[126 µM]
CC(=O)Nc1ccc(S(=O)(=O)N2CCc3cc4c(cc3C2C)OCCCO4)cc1 (centres undefined),/,6%,/,-14%,-2,/
CN(C)CCCOc1ccc(Cl)cc1Br,3%,-14%,2%,30%[0.501 µM],-3,0%
COc1ccc2ccccc2c1C(=O)/C=C\c1ccoc1,-8%,7.9µM*,?,45µM*,-26,-18%
Cc1ccc2oc(=O)c3cc(C(=O)Nc4ccc(F)cc4F)sc3c2c1,-3%,/,2%,12%[59 µM],/,4%
O=C(CSc1nnc(NC(=O)C2CC2)s1)NCc1cccs1,6%,10%,8%,13%,-1,8%
COc1ccc(N=C2NN=C(c3c(C)[nH]c4ccccc34)CS2)cc1,-17%,35µM*,?,8.9µM*,1,25µM*[quencher]
Cc1cccc(C)c1NC(=O)C(=O)NCC1CCCN1S(=O)(=O)c1cccs1 (centres undefined),/,/,/,-28%,/,/
O=C1ON=C(c2ccccc2)/C1=C/c1ccc(O)c(O)c1,/,50µM*,/,25µM*,0,/
CC1Cc2ccccc2N1S(=O)(=O)c1cccc(C(=O)NCCCO)c1 (centres undefined),-6%,11%,-3%,10%,0,-6%
COc1ccc2c(c1)cc1c(=O)n(CC(=O)NCCCc3ccccc3)nc(C)n12,-18%,/,-1%,-6%[59 µM],/,-5%
Cc1cc2oc(C(=O)N(Cc3ccco3)Cc3ccccc3Cl)c(C)c2cc1C,-10%,/,-11%,12%[59 µM],/,-11%
C=CCOc1ccc(C(c2c(C(=O)O)[nH]c3ccccc23)c2c(C(=O)O)[nH]c3ccccc23)cc1,/,-3%,/,35µM*,15,/
CCOc1ccc(CNS(=O)(=O)c2cc3c(cc2C)NC(=O)CO3)cc1,?,/,-4%,5%[59 µM],/,-13%
Cc1ccsc1CN(C(=O)COc1cccc(C)c1C)C1CCS(=O)(=O)C1 (centres undefined),3%,/,-10%,-1%[59 µM],/,-11%
O=C(NNC(=S)NC(=O)c1ccccc1)c1ccc([N+](=O)[O-])cc1,/,?,/,48%[0.501 µM],0,/
O=C(CCS(=O)(=O)c1ccc(Br)cc1)NCCC1=CCCCC1,/,-1%,/,14µM*,/,/
N#Cc1c(NC(NC(=O)c2ccco2)C(=O)c2ccccc2)sc2c1CCCC2 (centres undefined),-5%,20µM*,?,5µM*,-1,?
O=C(CN1CCN(c2ccccc2F)CC1)N1CCc2ccccc21,/,9%,/,10%,-1,/

# Source: PubChem BioAssay
